Source: PubChem
Hits are enriched below; roughly 1.3% of the tested compounds scored in any of these assays.
IDE cell inh: human IDE inhibitors in live cells, primary screen, fluorescence polarization, HEK cells, FAbetaB substrate; AID 434962, 2010; FAbetaB cleavage; actives 0.41% (n = 320,000); inhibition, % at 5.59 µM; Insulin-degrading enzyme (Homo sapiens), P14735;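 active = percent inhibition above the average of all tested compounds plus 3 SD, set per screening campaign, cut at about 16% in these data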;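 also: IDE supplied by intact live HEK cells; FP after avidin binding of uncleaved biotin substrate so inhibition keeps polarization high; 0% = DMSO wells and 100% = 60 µM reference IDE inhibitor Ii1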
IDE cell activ: human IDE activators in live cells, primary screen, fluorescence polarization, HEK cells, FAbeta-B substrate; Insulin-degrading enzyme (Homo sapiens), P14735; FAbeta-B cleavage; 0% vehicle, 100% cell-free pure enzyme wells; activation, % at 5.96 µM; actives 0.073% (n = 340,000);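 active = activation above the mean of all tested compounds plus 3 SD, set per screening campaign, cut at about 17% in these data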
PKA-R2B activ: activators of PKA-R2B holoenzyme, primary screen, biochemical, fluorescence polarization, Cy5-IP20, human; cAMP-dependent protein kinase catalytic subunit beta (Homo sapiens) + cAMP-dependent …; PKA-R2B holoenzyme dissociation; R2B truncated from residue 108, S112A mutant; 0% DMSO only, 100% 113 µM cGMP; activation, % at 11.4 µM; actives 0.079% (n = 340,000); AID 504700, 2011;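 active = activation above a cutoff set at the mean over all compounds plus 3 SD, cut at about 18% in these data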;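 also: higher means more holoenzyme dissociation and a rise in polarization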
Rin1 Abl inh: inhibitors of Rin1-Abl protein binding, primary screen, biochemical, TR-FRET. actives 0.4% (n = 360,000). AID 588664, 2011. inhibition, % at 7.35 µM. Tyrosine-protein kinase ABL1 (Homo sapiens) + Ras and Rab interactor 1 (Homo sapiens), …; in the data active = inhibition above about 5%, passing the limit was not always enough
PKA-R1A activ: activators of PKA-R1A holoenzyme, primary screen, biochemical, fluorescence polarization, Cy5-IP20, bovine R1A, mouse PKAc | actives 0.083% (n = 340,000) | PKA-R1A dissociation; scaled: DMSO 0%, 113 µM cGMP 100% | activation, % at 11.4 µM | cAMP-dependent protein kinase type I-alpha regulatory subunit (Bos taurus) + …;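 active = percent activation above the mean of all tested compounds plus 3 SD, cut at about 19% in these data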;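 also: higher means more PKAc released from R1A so a rise in polarization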
eLon inh: inhibitors of E. coli Lon protease, primary screen, biochemical, fluorescence polarization; actives 0.42% (n = 360,000); purified E. coli Lon protease; inhibition, % at 7.94 µM; P0A9M0; in the data active = inhibition above about 13%, passing the limit was not always enough;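 also: 0% = enzyme with probe and DMSO and 100% = no enzyme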
Target sequence (P0A9M0 whole entry, looked up): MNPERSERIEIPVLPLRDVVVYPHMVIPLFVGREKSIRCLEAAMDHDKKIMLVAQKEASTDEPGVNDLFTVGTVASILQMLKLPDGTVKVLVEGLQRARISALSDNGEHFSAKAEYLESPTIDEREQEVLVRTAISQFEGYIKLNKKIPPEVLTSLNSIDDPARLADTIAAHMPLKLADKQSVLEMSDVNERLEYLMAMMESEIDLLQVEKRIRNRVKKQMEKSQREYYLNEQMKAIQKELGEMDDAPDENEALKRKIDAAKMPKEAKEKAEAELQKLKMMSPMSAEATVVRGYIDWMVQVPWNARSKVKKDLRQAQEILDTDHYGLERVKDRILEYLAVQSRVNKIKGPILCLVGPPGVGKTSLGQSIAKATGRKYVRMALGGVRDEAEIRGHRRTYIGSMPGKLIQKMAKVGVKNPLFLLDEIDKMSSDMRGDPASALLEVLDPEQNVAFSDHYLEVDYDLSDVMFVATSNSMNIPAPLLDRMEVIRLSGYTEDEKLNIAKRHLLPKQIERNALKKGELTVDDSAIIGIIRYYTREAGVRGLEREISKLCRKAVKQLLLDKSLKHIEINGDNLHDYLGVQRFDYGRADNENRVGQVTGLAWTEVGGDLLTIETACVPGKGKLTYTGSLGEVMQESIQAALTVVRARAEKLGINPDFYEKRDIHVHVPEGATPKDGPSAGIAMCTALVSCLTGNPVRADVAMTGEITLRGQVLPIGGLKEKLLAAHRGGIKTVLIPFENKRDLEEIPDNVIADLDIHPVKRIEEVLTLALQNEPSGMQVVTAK
Starred values were filed as active, the others as inactive; · = not tested or not shown; + = active, no number.

SMILES | IDE cell inh | IDE cell activ | PKA-R2B activ | Rin1 Abl inh | PKA-R1A activ | eLon inh
O=C1c2ccccc2C(=O)C12OC2c1ccc(Cl)cc1Cl (stereo unspecified) | 2 | 2 | 3 | 7.2* | -2 | -1
COc1cc(C2C=C(c3cccs3)Nc3ncnn32)cc(OC)c1OC (stereo unspecified) | · | -2 | 11 | -11 | -3 | +
C#CCOCCOCCOCCNc1nc(N2CCN(C(=O)CCCCCCCCCCNC(=O)[C@H](CCCCN)n3cc(C[C@@H](C)CC)nn3)CC2)nc(N2CCN(C(=O)CCCCCCCCCCNC(=O)[C@H](CCCCN)n3cc(C[C@@H](C)CC)nn3)CC2)n1 | -2 | 40* | -2 | 9 | -1 | 7
O=C(CSc1nc2nn(-c3ccccc3)c(=O)c-2c2n1CCCCC2)c1ccc(O)c(O)c1 | 4 | 6 | -3 | 16* | -9 | -5
O=C(O[C@@H]1OC2COC(=O)c3cc(O)c(O)c(O)c3-c3c(cc(O)c(O)c3O)C(=O)O[C@@H]([C@H]1O)[C@@H]2O)c1cc(O)c(O)c(O)c1 | 7 | -9 | 3 | 69* | -7 | 33*
CC(=O)Nc1nc2n(n1)C(c1ccccc1)C=C(c1ccccc1)N2 (stereo unspecified) | 2 | 4 | -14 | -1 | 10 | 31*
NCCC1CN(C(=O)OCc2ccccc2)c2ccccc21 (stereo unspecified) | · | 3 | 0 | 2 | -2 | -10
COc1ccc(NC(=O)c2ccc(-c3ccccc3)cc2)cc1NS(=O)(=O)c1ccc(F)cc1 | 21* | -23 | -16 | -1 | -5 | -4
CC(=O)Oc1ccc2c(c1)OC(c1ccccc1)CC21CC(C)(C)NC(=S)N1 (stereo unspecified) | 7 | -1 | -2 | 3 | -7 | -3
CC(C)(C)OC(=O)C[C@@H]1C/C=C\C[C@@H](CC(=O)N(CCO)Cc2ccccc2)C(=O)NCCOC1=O | 0 | 6 | 4 | 2 | 5 | 5
COc1ccc(C2NCCc3c2[nH]c2ccccc32)cc1CN1CCc2cc(OC)c(OC)cc2C1C (stereo unspecified) | · | -3 | 4 | 7.3* | 5 | -3
N=c1n(Cc2ccccc2)c2ccccc2n1CC(O)COc1ccc(Cl)cc1Cl (stereo unspecified) | · | 20* | -10 | 2 | -7 | 0
CCCCC(=O)NC(c1ccccc1OC)c1ccc2cccnc2c1O (stereo unspecified) | 8 | 5 | 4 | 2 | -7 | -10
CCOc1cc(/C=N/Nc2cc(C)nc(-n3nc(C)cc3C)n2)ccc1O | 0 | 22* | -1 | 0 | -5 | -2
C=CCN1CC(c2nc3ccccc3n2Cc2ccccc2)CC1=O (stereo unspecified) | 3 | 2 | 0 | 0 | -2 | -6
COc1ccc(N(CC(=O)Nc2ccc(F)c(Cl)c2)S(=O)(=O)c2c(C)noc2C)cc1 | -1 | 3 | -3 | 0 | 6 | 7
O=C(CSc1nnc(Cc2cc(=O)[nH]c(=O)[nH]2)n1-c1ccc(F)cc1)NC1CCCC1 | 3 | 5 | 10 | 0 | -5 | 16*
FC(F)Oc1ccc(NC(=S)Nc2ccc3cn[nH]c3c2)cc1 | 8 | 6 | 3 | -5 | -11 | 0
Cc1cc(O)c(C=O)c2c1C(=O)Oc1c(CO)c(O)c3c(c1O2)C(O)OC3=O (stereo unspecified) | -1 | 2 | 3 | 4 | 7 | 72*
COc1ccc(OC)c(C(=O)COC(=O)CN2C(=O)NC3(CCCCC3C)C2=O)c1 (stereo unspecified) | -2 | 22* | -6 | 0 | -8 | -8
CC1(C)Cc2c(c(N3CCOCC3)nc3sc4c(NCCN)ncnc4c23)CO1 | · | -9 | -13 | 1 | -7 | 2
COc1ccc(C2C(C(=O)N3CCN(c4ccccn4)CC3)CCC(=O)N2c2cc(OC)c(OC)c(OC)c2)cc1 (stereo unspecified) | -1 | 3 | -3 | -2 | 2 | -8
Cc1nc(-c2ccc(C(=O)N3CCOCC3)cc2)cs1 | 6 | 2 | 7 | 3 | 9 | -10
Cc1ccc(S(=O)(=O)NCc2ccncc2)cc1 | 3 | 6 | 2 | 0 | -11 | -5
Cc1ccc(-n2c(SCc3nc4ccccc4[nH]3)nnc2-c2ccncc2)cc1 | 3 | 2 | -1 | -5 | -11 | -11
SMILES | IDE cell inh | IDE cell activ | PKA-R2B activ | Rin1 Abl inh | PKA-R1A activ | eLon inh
CN1CC=C2C(C#N)=C(N)C(C#N)(C#N)[C@H](c3cccs3)[C@H]2C1 | 12 | 4 | -4 | 0 | -5 | 109*
FC(F)Oc1ccc(NC(=S)NCc2ccccc2)cc1 | 2 | 6 | -15 | 2 | -13 | -2
COc1cccc(CNc2ccc3c(c2)ncn3C(C)C)c1OC | -10 | 20* | 1 | 1 | -9 | -7
C#CCOCCOCCOCCNc1nc(N2CCN(C(=O)CCCCCCCCCCNC(=O)Cn3cc(CCCCCN)nn3)CC2)nc(N2CCN(C(=O)CCCCCCCCCCNC(=O)[C@H]([C@@H](C)CC)n3cc(CCCCCN)nn3)CC2)n1 | -2 | 25* | -1 | 6 | 11 | -6
C#CCOCCOCCOCCNc1nc(N2CCN(C(=O)CCCCCCCCCCNC(=O)[C@H](CCCCN)n3cc(CCO)nn3)CC2)nc(N2CCN(C(=O)CCCCCCCCCCNC(=O)[C@H](CCCN=C(N)N)n3cc(C[C@@H](C)CC)nn3)CC2)n1 | 1 | 40* | -4 | 22* | 6 | 3
CCNC(=O)NC(=O)C(C)OC(=O)c1ccc(SC)cc1OC (stereo unspecified) | 4 | 7 | 5 | 1 | -1 | 3
COc1ccc(C2C=C(c3ccc(Cl)cc3)Nc3nc(NC(C)=O)nn32)cc1 (stereo unspecified) | 20* | · | · | · | · | ·
CCOC(=O)c1cnn2cc(-c3[nH]ncc3[N+](=O)[O-])cnc12 | 9 | 4 | 2 | 0 | -8 | 3
COc1cccc(N2CCN(c3ncnc4c3[nH]c3ccccc34)CC2C)c1 (stereo unspecified) | 25* | · | · | · | · | ·
O=S(=O)(NCc1ccc(Cl)cc1Cl)c1ccc(N2CCOCC2)nc1 | 1 | 10 | 2 | 0 | 0 | -6
COc1cc(OC)cc(C(=O)NCC(=O)N2CC=C(c3ccccc3)CC2)c1 | · | -3 | -13 | 2 | 3 | -8
CCN1CCC(O)(C(C(=O)O)c2ccccc2)CC1 (stereo unspecified) | · | 5 | -6 | 5 | -1 | 10
N#C/C(=C\c1cc(Cl)c(OCc2ccc(Cl)cc2)c(Cl)c1)C(N)=O | 7 | · | · | · | · | ·
O=C1CC(c2ccco2)CC2=C1C=Nc1ccccc1N2 (stereo unspecified) | 8 | -1 | -9 | 3 | -13 | 4
CCc1ccc(/C=C2\SC(=S)N(CCC(=O)Nc3cc(C)on3)C2=O)cc1 | -3 | -4 | -17 | 6 | -17 | -14
COC(=O)CSC1=C(C#N)C(c2ccc(C)cc2)C2=C(CCCC2=O)N1 (stereo unspecified) | -2 | -3 | 0 | -7 | -6 | 7
COc1ccc(NC(=O)c2c(C(F)(F)F)nn(C)c2Cl)cc1 | 2 | · | · | 4 | · | -3
